HEK293 tox – cytotoxic compounds in HEK 293 cells; HEK 293 viability, ATP luminescence (CellTiter-Glo), 48-72 h; Potency, µM (doses to about 115 µM), for the others: at the top dose activity change, negative = cytotoxicity, most hits filed as inhibitors; actives 6.6% (n = 94,000); AID 1345083; active means well fitted curve in the direction sought with a large enough effect; inconclusive means small, poorly fitted or top-dose-only effect, or another doubt; inactive means no such curve, though single readings can be large; an effect the other way counts as inactive or inconclusive; further: on the % scale 0 is the no-effect control and ±100 the full control effect; nearly all actives have a fitted effect of over 60% in size
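HEK 293 seeded at 250 cells/well receive compound via pintool. After 48 or 72 hr at 37 degree Celsius, 5% CO2 and 95% humidity, CellTiter-Glo is dispensed and luminescence read following 10 min at room temperature.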
FLuc inh – Photinus pyralis luciferase inhibition | P08659 | purified P. pyralis luciferase, luminescence, biochemical | Potency, µM (titrated, usually from 115 µM), actives largely listed as inhibitors | actives 2.5% (n = 76,000); active means well fitted curve in the direction sought with a large enough effect; inconclusive means small, poorly fitted or top-dose-only effect, or another doubt; inactive means no such curve, though single readings can be large; an effect the other way counts as inactive or inconclusive; further: on the % scale 0 is the no-effect control and ±100 the full control effect; nearly all actives have a fitted effect of over 65% in size
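Inhibitors were tested against purified firefly luciferase in a biochemical, low-substrate format (both substrates at 10uM) and luminescence measured with a CCD imager.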
NIH3T3 tox – NIH 3T3 cell cytotoxicity. NIH 3T3 viability, CellTiter-Glo ATP luminescence, 48-72 h. Potency, µM (doses to about 96.7 µM), for inactives: at the top dose activity change, negative = cytotoxicity, usual class: inhibitors. actives 4.3% (n = 94,000). AID 1345082; active means well fitted curve in the direction sought with a large enough effect; inconclusive means small, poorly fitted or top-dose-only effect, or another doubt; inactive means no such curve, though single readings can be large; an effect the other way counts as inactive or inconclusive; further: on the % scale 0 is the no-effect control and ±100 the full control effect; nearly all actives have a fitted effect of over 55% in size
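Cells were seeded at 400 per well, treated with pin-transferred compound, and kept 48 or 72 hr at 37 °C before CellTiter-Glo addition and luminescence imaging of cellular ATP.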
hNpr1 antagonist – blocks ANP-stimulated signaling of human Npr1 receptor; P16066; HEK293 hNpr1 GloSensor cGMP, ANP-stimulated luminescence; Potency, µM (series often up to 46.3 µM), for inactives: top-dose activity change, negative = inhibition, most hits filed as inhibitors; actives 1.6% (n = 76,000); further: on the % scale 0 is the no-effect control and ±100 the full control effect; nearly all actives have a fitted effect of over 60% in size
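Compound pre-incubated 30 min at room temperature on GloSensor-loaded HEK293 cells stably carrying hNpr1 and the pGS-40F cGMP biosensor. Stimulation uses hNppA at 0.1 nM final; luminescence is taken at baseline and 20 min post-agonist.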
NPR1 antag cnf – hNpr1 antagonism, confirmation assay; actives 76% (n = 1,400); Potency, µM (doses to about 57.6 µM), inactives show at the highest dose activity change, negative = inhibition, hits mostly inhibitors; HEK293 hNpr1 cGMP GloSensor luminescence, ANP-stimulated; shares compounds with hNpr1 antagonist; further: nearly all actives have a fitted effect of over 70% in size
Npr2 selectivity – hNpr2 antagonism, selectivity versus Npr1; shares compounds with hNpr1 antagonist; HEK293 hNpr2 GloSensor cGMP luminescence, CNP-stimulated; Potency, µM (doses to about 57.6 µM), for inactives: at the top dose activity change, negative = inhibition, actives largely listed as inhibitors; actives 67% (n = 1,400); AID 1347046; further: nearly all actives have a fitted effect of over 70% in size
FLuc counter – inhibits firefly luciferase, false Npr1 antagonist flag; shares compounds with hNpr1 antagonist; purified FLuc enzyme, luminescence, Km substrate; Potency, µM (series often up to 57.6 µM), for the others: top-dose activity change, negative = inhibition, hits mostly inhibitors; actives 0.7% (n = 1,400); active means well fitted curve in the direction sought with a large enough effect; inconclusive means small, poorly fitted or top-dose-only effect, or another doubt; inactive means no such curve, though single readings can be large; an effect the other way counts as inactive or inconclusive; further: 0% is about no effect
GloSensor cGMP – counter-screen for Npr1 antagonists: GloSensor control cell line | shares compounds with hNpr1 antagonist | HEK293 GloSensor cGMP, SNP-stimulated, luminescence | Potency, µM (doses to about 57.6 µM), without a hit: at the highest dose activity change, negative = inhibition, most hits filed as inhibitors | actives 69% (n = 1,400); further: on the % scale 0 is the no-effect control and ±100 the full control effect; nearly all actives have a fitted effect of over 70% in size
* marks the source's active call; other numbers are inactive results; [ ] = remark or other dose. An excerpt weighted towards active compounds, which were near 11% of everything screened. Unless noted, the call rests on the fitted dose curve. Potency means the concentration at half of the fitted maximal effect.

How did COc1ccc(C(=O)N2CCCN(c3cc(-c4ccc(Cl)cc4)[nH]n3)CC2)cc1F do in these assays?
HEK293 tox: inconclusive; FLuc inh: inactive; NIH3T3 tox: 25µM*; hNpr1 antagonist: inconclusive; NPR1 antag cnf: 24µM*; Npr2 selectivity: 22µM*; FLuc counter: 3%; GloSensor cGMP: 24µM*

Results for Cc1ccc(-c2cc3c(=O)n(CCNC(=O)c4ccc5c(c4)OCO5)ccn3n2)c(C)c1 ?
HEK293 tox: 3%; FLuc inh: inconclusive; NIH3T3 tox: -1%; hNpr1 antagonist: -2%

How did Cc1ccc(-c2nnc([C@H]3CCN(Cc4cccc(C#N)c4)C3)o2)cc1 do in these assays?
HEK293 tox: inconclusive; FLuc inh: inconclusive; NIH3T3 tox: inconclusive; hNpr1 antagonist: -8%[70.6 µM]

Results for Cc1ncnc(N2CCC3(CC2)CC(=O)N(CCCc2ccccc2)C3)c1C ?
HEK293 tox: inconclusive; FLuc inh: inactive; NIH3T3 tox: inconclusive; hNpr1 antagonist: 4.5µM*; NPR1 antag cnf: 5.4µM*; Npr2 selectivity: 6.9µM*; FLuc counter: 0%; GloSensor cGMP: 5.4µM*

How did CC(CCc1ccco1)NC(=O)CN1CCCc2nc(-c3ccccc3)ncc2C1=O (centres undefined) do in these assays?
HEK293 tox: inconclusive; FLuc inh: inactive; NIH3T3 tox: inconclusive; hNpr1 antagonist: inconclusive; NPR1 antag cnf: inconclusive; Npr2 selectivity: inconclusive; FLuc counter: 2%; GloSensor cGMP: inconclusive

What do the screens show for `COc1ccc(CN2CCOc3nc(-c4cccc(C(F)(F)F)c4)ncc3C2=O)cc1`?
HEK293 tox: inconclusive; FLuc inh: inactive; NIH3T3 tox: inconclusive; hNpr1 antagonist: 32µM*; NPR1 antag cnf: 35µM*; Npr2 selectivity: 35µM*; FLuc counter: -6%[86.2 µM]; GloSensor cGMP: 40µM*

How did CC(=O)NC1CCN(c2ccc3nnc(C4CC4)n3n2)C1 (centres undefined) do in these assays?
HEK293 tox: -8%[172 µM]; NIH3T3 tox: inconclusive

How did Cn1nc(C(=O)N2CCC(Oc3ccc(-c4noc(C5CC5)n4)cc3)C2)c2ccccc21 (centres undefined) do in these assays?
HEK293 tox: inconclusive; FLuc inh: inactive; NIH3T3 tox: inconclusive; hNpr1 antagonist: inconclusive

What do the screens show for `CC1(COc2cccnc2)COc2ccc(C(=O)N3CCN(c4ccccn4)CC3)cc2N1` (centres undefined)?
HEK293 tox: inconclusive; FLuc inh: inactive; NIH3T3 tox: inconclusive; hNpr1 antagonist: 6.3µM*; NPR1 antag cnf: 6.9µM*; Npr2 selectivity: 7.7µM*; FLuc counter: 2%; GloSensor cGMP: 5.4µM*

Results for CCOc1ccc(C(=O)N2CCCN(c3cc(-c4ccc(Cl)cc4)[nH]n3)CC2)cc1 ?
HEK293 tox: 40µM*; FLuc inh: inactive; NIH3T3 tox: inconclusive; hNpr1 antagonist: inconclusive; NPR1 antag cnf: 19µM*; Npr2 selectivity: 22µM*; FLuc counter: 4%; GloSensor cGMP: 17µM*

How did O=C(NC1CCCCC1)c1ccc2nc(-c3cccnc3)oc2c1 do in these assays?
HEK293 tox: -10%; NIH3T3 tox: 4%

How did O=C1NCc2ccccc2CC12CCCCN2Cc1ccc(F)cc1 (centres undefined) do in these assays?
HEK293 tox: inconclusive; NIH3T3 tox: -13%

Results for O=C(O)CCC(=O)N1Cc2ccccc2CC2(CCCN(Cc3ccccc3)C2)C1 (centres undefined) ?
HEK293 tox: -4%; NIH3T3 tox: -3%

Results for CC(C)CCN1CCCCC12Cc1ccccc1CNC2=O (centres undefined) ?
HEK293 tox: -8%; NIH3T3 tox: 4%

Results for CCCN1C(=O)Cc2cc(C(=O)NC(C)c3ccc(OCC)cc3)ccc21 (centres undefined) ?
HEK293 tox: inconclusive; FLuc inh: inactive; NIH3T3 tox: inconclusive; hNpr1 antagonist: inconclusive; NPR1 antag cnf: inconclusive; Npr2 selectivity: inconclusive; FLuc counter: 2%; GloSensor cGMP: inconclusive

Results for CN1CCN(Cc2ccc(Nc3cnc4ccc(-c5ccccc5)nn34)cc2)CC1 ?
HEK293 tox: 25µM*; FLuc inh: inactive; NIH3T3 tox: inconclusive; hNpr1 antagonist: 32µM*; NPR1 antag cnf: 31µM*; Npr2 selectivity: 31µM*; FLuc counter: -4%[86.2 µM]; GloSensor cGMP: 22µM*

What do the screens show for `CC1CCCN(C(=O)c2cc3c(s2)CCN(C(=O)c2ccc(Cl)cc2)C3)C1` (centres undefined)?
HEK293 tox: 45µM*; FLuc inh: inactive; NIH3T3 tox: inconclusive; hNpr1 antagonist: -25%; NPR1 antag cnf: 27µM*; Npr2 selectivity: 27µM*; FLuc counter: 1%; GloSensor cGMP: 24µM*

Results for O=C(c1ccccc1F)N1CCC(Cc2nc(-c3ccccc3)n[nH]2)CC1 ?
HEK293 tox: inconclusive; NIH3T3 tox: -23%

What do the screens show for `COc1ccc(CC(=O)N2CCC(Cc3nc(-c4ccc(F)cc4)no3)CC2)cc1OC`?
HEK293 tox: inconclusive; FLuc inh: inactive; NIH3T3 tox: inconclusive; hNpr1 antagonist: 7.1µM*; NPR1 antag cnf: 3.1µM*; Npr2 selectivity: 9.7µM*; FLuc counter: 1%; GloSensor cGMP: 6.1µM*

How did Cc1ccc(C(=O)N2CCC(Cc3nc(-c4ccccc4)no3)CC2)c(C)c1 do in these assays?
HEK293 tox: 50µM*; FLuc inh: inactive; NIH3T3 tox: inconclusive; hNpr1 antagonist: 6.3µM*; NPR1 antag cnf: 3.9µM*; Npr2 selectivity: 5.4µM*; FLuc counter: 1%; GloSensor cGMP: 3.9µM*

Results for Cc1ccc(C2(C(=O)NC(C)c3cnc(-c4ccncc4)nc3C)CC2)cc1 (centres undefined) ?
HEK293 tox: inconclusive; FLuc inh: inactive; NIH3T3 tox: inconclusive; hNpr1 antagonist: inconclusive; NPR1 antag cnf: inconclusive; Npr2 selectivity: inconclusive; FLuc counter: 3%; GloSensor cGMP: -6%

Results for O=Cc1ccccc1-c1cccc(O)c1 ?
HEK293 tox: inconclusive; NIH3T3 tox: inconclusive; NPR1 antag cnf: inconclusive; Npr2 selectivity: 50µM*; FLuc counter: inconclusive; GloSensor cGMP: inconclusive
